The results in this text go back to PubChem BioAssay (NCI).

Compounds without any hit were thinned out: in the full panel of roughly 83,000, 20% have a hit.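 Percent growth is the endpoint: 0 to 100 indicates growth inhibition (40 means 60% inhibition), 0 means no net growth, and negative values indicate cell death.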 Values without a mark were called inactive. Activity calls are given as the source filed them. How the source made its calls: active means growth percent below 10; inactive means the rest.

Test systems include T-47D breast; BT-549 breast; MDA-MB-435 melanoma; SW-620 colon; MCF7 breast; HCT-116 colon; HCC-2998 colon; KM12 colon; MDA-MB-468 breast.
What all share (experiment): NCI-60 one-dose screen, 48 h (100 = growth as untreated, 0 = no growth, -100 = all killed)
Details in all cases: 10 µM unless noted

`COc1ccc2oc(=O)c(-c3csc(N/N=C(\C)c4cc(OC)c(OC)c(OC)c4)n3)cc2c1`: the growth in the test on T-47D breast was 65.7%; in the test on BT-549 breast, 39%; in the test on MDA-MB-435 melanoma, 99.2%; in the test with SW-620 colon, 108%; with MCF7 breast it was 79.8%; in the test with HCT-116 colon, 92.2%. For the same compound, the figures for the growth in the test with HCC-2998 colon, in the test on KM12 colon and in the test with MDA-MB-468 breast were 112%, 87.6% and 79.9%, respectively.
For `CN1CCN(C(=O)Oc2cc3c(c4ccccc24)[C@H](CCl)CN3C(=O)c2cc3cc(OCCCN4CCC4)ccc3[nH]2)[C@H]2CSSC[C@H]21`, the growth with T-47D breast was -12.9% (active); in the test with BT-549 breast, -36.8% (active); in the test with MDA-MB-435 melanoma, -70.2% (active); with SW-620 colon, 4.18% (active); with MCF7 breast, 3.7% (active); in the test on HCT-116 colon, 6.44% (active). Besides, the growth with HCC-2998 colon is -47% (active); with KM12 colon, 2.01% (active); in the test on MDA-MB-468 breast, -78.4% (active).
For the compound `COc1ccc(-c2cc(C(=O)N=Nc3c(O)[nH]c4ccc(Cl)cc34)c3ccccc3n2)cc1`, the growth in the test with T-47D breast is 102%; in the test on BT-549 breast it was 107%; in the test on MDA-MB-435 melanoma, 44.4%; in the test on SW-620 colon it was 7.42% (active); in the test with MCF7 breast, 19.2%; in the test on HCT-116 colon, 65.6%. The growth with HCC-2998 colon was 19.3%; with KM12 colon, 28%; in the test with MDA-MB-468 breast it was 74.9%.
On to `COc1ccc2[nH]cc(-c3cc4nc(-c5cn(C)c6ncc(Br)cc56)cc(N)n4n3)c2c1`, for which the growth in the test with T-47D breast is -62.7% (active); in the test with BT-549 breast it was -57.3% (active); in the test on MDA-MB-435 melanoma it was -61.6% (active); with SW-620 colon, -74.4% (active); in the test on MCF7 breast it was -59.7% (active); with HCT-116 colon it was -95.9% (active). Also, the growth with HCC-2998 colon is -95% (active); with KM12 colon, -49.8% (active); with MDA-MB-468 breast, -83.1% (active).
As for `COc1c(B(O)O)cccc1-c1nc2ccc3cn[nH]c3c2c2c1CCCC2`, the growth in the test with T-47D breast is 70.6%; in the test on BT-549 breast it was 30.7%; in the test on MDA-MB-435 melanoma it was 84.2%; in the test on SW-620 colon it was 53.6%; in the test on MCF7 breast, 60.5%; in the test on HCT-116 colon, 28.8%. The results for the growth in the test with HCC-2998 colon, with KM12 colon and in the test on MDA-MB-468 breast were 86.9%, 62.3% and 10.5%, respectively.
On to `COc1cccc(-c2ccc(/C=N/NC(=O)c3[nH]c4ccc(Br)cc4c3-c3ccccc3)s2)c1`, for which the growth was 52.9% in the test with T-47D breast; -26.9% (active) with BT-549 breast; -51.3% (active) in the test with MDA-MB-435 melanoma; 20.4% in the test with SW-620 colon; 1.38% (active) with MCF7 breast; -27.5% (active) with HCT-116 colon. For the same compound, the growth is 5.11% (active) with HCC-2998 colon, -14.2% (active) in the test on KM12 colon and 7.16% (active) in the test on MDA-MB-468 breast.
As for `O=C(N/N=C/c1ccc(Br)o1)c1[nH]c2ccc(Br)cc2c1-c1ccccc1`, the growth in the test on T-47D breast was 27.1%; with BT-549 breast, -27.8% (active); in the test on MDA-MB-435 melanoma, -29.1% (active); in the test with SW-620 colon it was 6.96% (active); with MCF7 breast it was 0.0933% (active); in the test with HCT-116 colon, -13.3% (active). Also, the growth with HCC-2998 colon is -7.57% (active); in the test with KM12 colon, -1.58% (active); in the test on MDA-MB-468 breast, 5.25% (active).
`CS(=O)(=O)c1ccc(-n2nc(C(=O)NCc3ccccc3)cc2-c2ccc(Cl)cc2)cc1`: the growth in the test with T-47D breast was 66.6%; in the test with BT-549 breast, 143%; in the test on MDA-MB-435 melanoma it was 91.7%; in the test with SW-620 colon, 99.8%; with MCF7 breast, 70.1%; in the test on HCT-116 colon it was 69.6%. Also, the values for the growth with HCC-2998 colon, with KM12 colon and in the test on MDA-MB-468 breast were 99.4%, 89.2% and 86.7%, respectively.
On to `O=C1Nc2ccccc2/C1=C/C(=O)c1cc2ccccc2oc1=O`, for which the growth in the test with T-47D breast is 83.2%; in the test with BT-549 breast it was 111%; in the test with MDA-MB-435 melanoma, 110%; in the test on SW-620 colon, 2.06% (active); with MCF7 breast, 53.3%; in the test with HCT-116 colon it was 66%. Moreover, the growth with HCC-2998 colon was 140%; with KM12 colon it was 95.9%; in the test on MDA-MB-468 breast, 54.4%.
On to `COc1ccc(-c2nc3ccc(-c4nnc(SCC(=O)Nc5ccc(/C(C)=N\O)cc5)o4)cc3[nH]2)cc1`, for which the growth in the test on T-47D breast was 53.1%; in the test on BT-549 breast it was -62.3% (active); in the test with MDA-MB-435 melanoma, 14.5%; in the test with SW-620 colon it was 96.2%; in the test with MCF7 breast, 37%; in the test with HCT-116 colon, 70.5%. Also, the growth was 126% with HCC-2998 colon, 37.6% in the test on KM12 colon and 100% in the test with MDA-MB-468 breast.
On to `CCOc1ccc(-c2cc(-c3cc(C(C)C)c(O)cc3C)nn2-c2ccc(S(N)(=O)=O)cc2)cc1`, for which the growth is 18.4% in the test with T-47D breast; 3.59% (active) in the test with BT-549 breast; -43.6% (active) in the test on MDA-MB-435 melanoma; 33.3% in the test on SW-620 colon; 12% with MCF7 breast; 24% in the test with HCT-116 colon. Also, the figures for the growth in the test on HCC-2998 colon, with KM12 colon and with MDA-MB-468 breast were 4.6% (active), 7.96% (active) and -16.5% (active), respectively.
Take `N#Cc1ccc(C(=O)NNC(=O)CSc2nc3sc4c(c3c(=O)n2-c2ccc(Cl)cc2)CCCC4)cc1`: the growth with T-47D breast was 58.6%; in the test with BT-549 breast it was 22.7%; in the test on MDA-MB-435 melanoma it was 63.7%; with SW-620 colon, 60.3%; in the test with MCF7 breast, 63%; in the test with HCT-116 colon it was 37.5%. The growth in the test on HCC-2998 colon is 96.1%; in the test with KM12 colon, 91.2%; in the test with MDA-MB-468 breast, 92%.
Turning to `COc1ccc(-n2c(NC(=O)N3CCN(C)CC3)c(C#N)c3ccccc32)cc1`, the growth is 55.2% with T-47D breast; 57.7% in the test on BT-549 breast; 71.7% in the test on MDA-MB-435 melanoma; 69.2% in the test with SW-620 colon; 35.5% in the test on MCF7 breast; 48% with HCT-116 colon. Moreover, the growth was 89% with HCC-2998 colon, 34.1% in the test with KM12 colon and 38.3% with MDA-MB-468 breast.
With `O=C(Nc1ccc(Cl)c(C(F)(F)F)c1)N1CCN(c2cc(-c3cn(-c4ccccc4)nc3-c3cccc(O)c3)ccn2)CC1`, the growth in the test with T-47D breast was -1.78% (active); with BT-549 breast, -39.4% (active); with MDA-MB-435 melanoma, -65.4% (active); in the test on SW-620 colon, 16.6%; in the test with MCF7 breast it was -22.2% (active); in the test on HCT-116 colon, 4.83% (active). Further, the growth is 6.31% (active) in the test on HCC-2998 colon, -8.11% (active) in the test on KM12 colon and -34.8% (active) with MDA-MB-468 breast.
